Results taken from PubChem BioAssay AID1159580 (chemical genetic matrix, 2015).
Out of some 5,500 compounds screened, about 2,000 (36%) were called active. Another 18% or so got no clear call; they are omitted. Cut-off read from the data, not from the text of the source: active = normalized growth mostly below about 0.91 (no sharp cut-off); inconclusive = no clear call, values can overlap the other calls; inactive = mostly above about 0.92. The list shows a part of the results.

Experiment: chemical genetic growth profiling, strain panel (AID 1159580);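 note: tested at 20 µM; growth read once vehicle control cultures reached saturation at 30 °C; 1 = growth at the plate median or of vehicle wells; lower values mean less growth of the strain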
Settings: growth OD
[1] = S. cerevisiae deletion strains, locus YAL013W, strain DEP1, stronger effect = lower value
[2] = S. cerevisiae deletion strains, locus YBR229C, strain ROT2, stronger effect = lower value
[3] = S. cerevisiae deletion strains, locus YDL101C, strain DUN1, stronger effect = lower value
[4] = S. cerevisiae deletion strains, locus YDL134C, strain PPH21, stronger effect = lower value
[5] = S. cerevisiae deletion strains, locus YDR150W, strain NUM1, stronger effect = lower value
[6] = S. cerevisiae deletion strains, locus YEL061C, strain CIN8, stronger effect = lower value
[7] = S. cerevisiae deletion strains, locus YGR078C, strain PAC10, stronger effect = lower value
[8] = S. cerevisiae deletion strains, locus YHR030C, strain SLT2, stronger effect = lower value
[9] = S. cerevisiae deletion strains, locus YHR087W, strain rtc3, stronger effect = lower value
[10] = S. cerevisiae deletion strains, locus YJR043C, strain POL32, stronger effect = lower value
[11] = S. cerevisiae deletion strains, locus YJR075W, strain HOC1, stronger effect = lower value
[12] = S. cerevisiae deletion strains, locus YLR039C, strain RIC1, stronger effect = lower value
[13] = S. cerevisiae deletion strains, locus YLR058C, strain SHM2 (second series), stronger effect = lower value
[14] = S. cerevisiae deletion strains, locus YLR085C, strain ARP6, stronger effect = lower value
[15] = S. cerevisiae deletion strains, locus YLR262C, strain YPT6, stronger effect = lower value
[16] = S. cerevisiae deletion strains, locus YML094W, strain GIM5, stronger effect = lower value
[17] = S. cerevisiae deletion strains, locus YMR219W, strain ESC1, stronger effect = lower value
[18] = S. cerevisiae deletion strains, locus YMR263W, strain SAP30, stronger effect = lower value
[19] = S. cerevisiae deletion strains, locus YNL128W, strain TEP1, stronger effect = lower value
[20] = S. cerevisiae deletion strains, locus YNL153C, strain GIM3, stronger effect = lower value
[21] = S. cerevisiae deletion strains, locus YNL298W, strain CLA4 (second series), stronger effect = lower value
[22] = S. cerevisiae deletion strains, locus YNL322C, strain KRE1, stronger effect = lower value
[23] = S. cerevisiae deletion strains, locus YNR030W, strain Alg12, stronger effect = lower value
[24] = S. cerevisiae deletion strains, locus YPL055C, strain LGE1, stronger effect = lower value
[25] = S. cerevisiae deletion strains, locus YPL241C, strain CIN2, stronger effect = lower value
[26] = S. cerevisiae deletion strains, locus YPR135W, strain CTF4, stronger effect = lower value
[27] = S. cerevisiae deletion strains, locus YMR307W, strain GAS1, stronger effect = lower value

Measured: normalized growth

COc1ccc(N=Cc2ccccc2O)cc1
inactive: [1] 0.993 | [2] 0.99 | [3] 0.991 | [4] 1.01 | [5] 0.952 | [6] 0.991 | [7] 0.995 | [8] 0.879 | [9] 0.969 | [10] 0.956 | [11] 0.967 | [12] 0.841 | [13] 0.988 | [14] 0.999 | [16] 0.978 | [17] 0.976 | [18] 0.963 | [19] 0.986 | [20] 1.01 | [21] 0.975 | [22] 0.985 | [23] 0.973 | S. cerevisiae deletion strains, locus YOL006C, strain TOP1, stronger effect = lower value 0.819 | [24] 0.912 | [25] 0.977 | [26] 0.86 | S. cerevisiae strains, strain wild type, stronger effect = lower value 0.977
active: [15] 0.813

COc1ccc(C=Nc2ccc(O)cc2)cc1
inactive: [1] 0.999 | [2] 1.01 | S. cerevisiae deletion strains, locus YCL061C, strain MRC1, stronger effect = lower value 0.979 | [3] 1.03 | [4] 1.03 | [5] 0.975 | [6] 1.05 | [7] 0.996 | [8] 1.04 | [9] 0.998 | [10] 0.99 | [11] 1.04 | S. cerevisiae deletion strains, locus YKL190W, strain CNB1, stronger effect = lower value 1.02 | [12] 0.936 | [13] 1.02 | [14] 1.03 | [15] 0.931 | [16] 1.01 | [17] 0.996 | [18] 1.02 | [27] 1.15 | [19] 1.02 | [20] 1.01 | [21] 1.04 | [22] 0.994 | [23] 1.01 | [24] 1.04 | [25] 0.987 | [26] 0.995

CCCN(CCC)CCc1c[nH]c2ccc(C(N)=O)cc12
inactive: S. cerevisiae deletion strains, locus YAL040C, strain CLN3, stronger effect = lower value 1.07 | S. cerevisiae deletion strains, locus YCL061C, strain MRC1 (second series), stronger effect = lower value 0.996 | S. cerevisiae deletion strains, locus YDR363W, strain ESC2, stronger effect = lower value 0.981 | S. cerevisiae deletion strains, locus YER002W, strain NOP16, stronger effect = lower value 0.991 | [18] 0.988 | [27] 1 | S. cerevisiae deletion strains, locus YNL175C, strain NOP13, stronger effect = lower value 1.05 | S. cerevisiae deletion strains, locus YNL197C, strain WHI3, stronger effect = lower value 1.02 | S. cerevisiae deletion strains, locus YNL224C, strain SQS1, stronger effect = lower value 0.994 | [22] 0.95 | S. cerevisiae deletion strains, locus YOR083W, strain WHI5 (second series), stronger effect = lower value 1.01 | [25] 0.988

CC(=O)O[C@H]1CC[C@]2(C)C3=CC(=O)[C@@]4(C)C(C[C@@H]5OC6(OCC(C)CC6Br)[C@@H](C)[C@@H]54)C3CC[C@H]2C1 (stereo partly drawn)
inactive: [1] 1.01 | S. cerevisiae deletion strains, locus YBR021W, strain FUR4, stronger effect = lower value 0.964 | [2] 0.99 | S. cerevisiae deletion strains, locus YCL029C, strain bik1, stronger effect = lower value 0.994 | S. cerevisiae deletion strains, locus YDL035C, strain GPR1, stronger effect = lower value 1.01 | S. cerevisiae deletion strains, locus YDL074C, strain BRE1, stronger effect = lower value 1.01 | [3] 0.989 | S. cerevisiae deletion strains, locus YDL185W, strain tfp1, stronger effect = lower value 0.988 | S. cerevisiae deletion strains, locus YDL192W, strain arf1, stronger effect = lower value 0.995 | S. cerevisiae deletion strains, locus YDR101C, strain arx1, stronger effect = lower value 1.02 | S. cerevisiae deletion strains, locus YDR162C, strain NBP2, stronger effect = lower value 1.01 | S. cerevisiae deletion strains, locus YDR318W, strain mcm21, stronger effect = lower value 0.997 | S. cerevisiae deletion strains, locus YDR388W, stronger effect = lower value 0.994 | S. cerevisiae deletion strains, locus YDR502C, strain sam2, stronger effect = lower value 0.995 | S. cerevisiae deletion strains, locus YER110C, stronger effect = lower value 0.986 | S. cerevisiae deletion strains, locus YER155C, strain BEM2, stronger effect = lower value 0.987 | S. cerevisiae deletion strains, locus YER167W, strain BCK2, stronger effect = lower value 0.996 | S. cerevisiae deletion strains, locus YGL078C, strain dbp3, stronger effect = lower value 0.982 | S. cerevisiae deletion strains, locus YGL086W, strain mad1, stronger effect = lower value 1.01 | S. cerevisiae deletion strains, locus YGL248W, strain PDE1, stronger effect = lower value 0.995 | S. cerevisiae deletion strains, locus YGR135W, strain pre9, stronger effect = lower value 0.973 | S. cerevisiae deletion strains, locus YGR229C, strain SMI1, stronger effect = lower value 1.03 | S. cerevisiae deletion strains, locus YGR252W, strain gcn5, stronger effect = lower value 0.986 | [8] 0.992 | S. cerevisiae deletion strains, locus YHR079C, strain IRE1 (second series), stronger effect = lower value 0.984 | S. cerevisiae deletion strains, locus YHR094C, strain hxt1, stronger effect = lower value 0.973 | S. cerevisiae deletion strains, locus YHR129C, strain ARP1, stronger effect = lower value 0.995 | S. cerevisiae deletion strains, locus YHR200W, strain rpn10, stronger effect = lower value 0.984 | S. cerevisiae deletion strains, locus YIL066C, strain RNR3, stronger effect = lower value 1 | S. cerevisiae deletion strains, locus YIL073C, strain SPO22, stronger effect = lower value 1.01 | S. cerevisiae deletion strains, locus YIL125W, strain kgd1, stronger effect = lower value 0.994 | S. cerevisiae deletion strains, locus YIR030C, strain dcg1, stronger effect = lower value 0.996 | S. cerevisiae deletion strains, locus YJL095W, strain BCK1, stronger effect = lower value 0.994 | S. cerevisiae deletion strains, locus YJL134W, strain LCB3, stronger effect = lower value 0.993 | S. cerevisiae deletion strains, locus YJL168C, strain set2, stronger effect = lower value 0.994 | S. cerevisiae deletion strains, locus YJL187C, strain SWE1 (second series), stronger effect = lower value 0.981 | [10] 1.02 | [11] 0.995 | S. cerevisiae deletion strains, locus YKL009W, strain mrt4, stronger effect = lower value 1.01 | S. cerevisiae deletion strains, locus YKL068W, stronger effect = lower value 0.996 | S. cerevisiae deletion strains, locus YKR001C, strain vps1, stronger effect = lower value 0.989 | [12] 0.987 | S. cerevisiae deletion strains, locus YLR058C, strain SHM2, stronger effect = lower value 0.995 | S. cerevisiae deletion strains, locus YLR102C, strain apc9, stronger effect = lower value 0.993 | [15] 1.04 | S. cerevisiae deletion strains, locus YLR268W, strain sec22, stronger effect = lower value 0.995 | S. cerevisiae deletion strains, locus YLR330W, strain CHS5, stronger effect = lower value 0.997 | S. cerevisiae deletion strains, locus YLR371W, strain rom2, stronger effect = lower value 0.99 | S. cerevisiae deletion strains, locus YLR418C, strain cdc73, stronger effect = lower value 0.991 | S. cerevisiae deletion strains, locus YML016C, strain PPZ1, stronger effect = lower value 0.982 | S. cerevisiae deletion strains, locus YML032C, strain rad52, stronger effect = lower value 0.995 | S. cerevisiae deletion strains, locus YML124C, strain tub3, stronger effect = lower value 0.988 | S. cerevisiae deletion strains, locus YMR078C, strain ctf18, stronger effect = lower value 0.993 | S. cerevisiae deletion strains, locus YMR223W, strain ubp8, stronger effect = lower value 0.993 | [27] 0.981 | S. cerevisiae deletion strains, locus YNL067W, strain RPL9B, stronger effect = lower value 0.98 | [20] 0.993 | S. cerevisiae deletion strains, locus YNL233W, strain BNI4, stronger effect = lower value 1.01 | S. cerevisiae deletion strains, locus YNL250W, strain rad50, stronger effect = lower value 0.989 | S. cerevisiae deletion strains, locus YNL271C, strain bni1, stronger effect = lower value 0.993 | S. cerevisiae deletion strains, locus YNL298W, strain CLA4, stronger effect = lower value 0.99 | S. cerevisiae deletion strains, locus YNL307C, strain MCK1, stronger effect = lower value 0.993 | S. cerevisiae deletion strains, locus YNR052C, strain pop2, stronger effect = lower value 0.983 | S. cerevisiae deletion strains, locus YOL012C, strain htz1 0.79 | S. cerevisiae deletion strains, locus YOL147C, strain pex11, stronger effect = lower value 0.997 | S. cerevisiae deletion strains, locus YOR061W, strain CKA2, stronger effect = lower value 0.992 | S. cerevisiae deletion strains, locus YOR069W, strain VPS5, stronger effect = lower value 0.992 | S. cerevisiae deletion strains, locus YOR136W, strain idh2, stronger effect = lower value 0.991 | S. cerevisiae deletion strains, locus YOR144C, strain elg1, stronger effect = lower value 0.989 | S. cerevisiae deletion strains, locus YOR184W, strain ser1, stronger effect = lower value 1.01 | S. cerevisiae deletion strains, locus YOR316C, strain cot1, stronger effect = lower value 0.99 | [25] 0.999 | S. cerevisiae deletion strains, locus YPR119W, strain clb2, stronger effect = lower value 0.991 | S. cerevisiae deletion strains, locus YPR141C, strain kar3, stronger effect = lower value 0.99 | S. cerevisiae deletion strains, locus YPR163C, strain tif3, stronger effect = lower value 0.992 | S. cerevisiae deletion strains, locus YPR167C, strain met16, stronger effect = lower value 0.992 | S. cerevisiae deletion strains, strain wtn01, stronger effect = lower value 1.01
active: S. cerevisiae deletion strains, locus YKL085W, strain MDH1 (second series), stronger effect = lower value 1.13 [resistant] | S. cerevisiae deletion strains, locus YKL085W, strain MDH1, stronger effect = lower value 1.13 [resistant]
